“And” between values parts separate entries of the source, which are not always exact repeats. Identical values can stand only once. The source made the active and inactive calls.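 The calls were made as follows: active = compounds whose cell count with miR-34 switched on is under 0.7 times the count with it off; inactive = the rest.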
Assay: sensitizers of A549 cells to miR-34 induction, primary screen, imaging, A549 dox-inducible miR-34, nuclei and caspase counts (AID 1347080); also: test concentration not given here
Settings: A549 miR-34 inducible, Hoechst nuclei count, 48 h
[1] = stronger effect = lower value, cell number ratio, induced over uninduced
[2] = measured here: relative caspase fold change +Dox/-Dox
[3] = measured here: total cells with miR-34 induction, stronger effect = lower value
[4] = measured here: total cells without miR-34 induction

| Structure (SMILES) | fold change [1] | fold change [2] | cell count [3] | cell count [4] |
| --- | --- | --- | --- | --- |
| CCCCC[C@@](C)(O)/C=C/[C@H]1C=CC(=O)[C@@H]1C/C=C\CCCC(=O)O | 0.996 (inactive) | 1.14 | 5680 | 5710 |
| CC(C)OC(=O)CCC/C=C\C[C@@H]1[C@@H](/C=C/[C@H](O)C2Cc3ccccc3C2)[C@@H](F)C[C@@H]1O | 0.981 (inactive) | 2.25 | 5350 | 5450 |
| O=C1OC(O)C(c2cc3ccccc3s2)=C1Br (stereo not given) | 0.915 (inactive) | 0.534 | 5180 | 5660 |
| CC(C)[C@H](O)C(=O)O | 0.982 (inactive) | 1.05 | 5470 | 5570 |
| O=C(Cc1ccccc1Nc1c(Cl)cccc1Cl)Oc1ccc(-c2cc(=S)ss2)cc1 | 0.933 (inactive) | 1.55 | 6130 | 6570 |
| O=C(O)CCC/C=C\C[C@@H]1C(=O)C[C@@H](O)[C@@H]1/C=C/[C@@H](O)CCc1ccccc1 | 0.867 (inactive) | 0.324 | 5200 | 6000 |
| CCCCCCCCNC(=O)Cc1c(C)n(C(=O)c2ccc(Cl)cc2)c2ccc(OC)cc12 | 1.03 (inactive) | 0.978 | 5650 | 5490 |
| CCCCC/C=C\C/C=C\CC/C=C\CCCC(=O)OCC | 1.04 (inactive) | 1.09 | 5570 | 5390 |
| O=P(O)(O)OC1[C@H](O)[C@H](O)C(O)[C@H](O)[C@H]1O (stereo not given in full) | 1.11 (inactive) | 0.357 | 6420 | 5790 |
| CCCCCCCCCCCCCCCCCC(=O)N[C@H]1CCOC1=O | 1.11 (inactive) | 1.44 | 6650 | 6000 |
| C[n+]1ccc(/C=C/c2c[nH]c3ccccc23)cc1 | 1.05 (inactive) | 1.99 | 1600 | 1530 |
| C=C1C[C@@H](O)[C@H](/C=C/[C@@H](O)C(C)(C)CCCC)[C@H]1C/C=C\CCCC(=O)O | 0.979 (inactive) and 0.901 (inactive) | 1.17 and 1.12 | 6150 and 5990 | 6290 and 6650 |
| CCCCC[C@H](O)/C=C/[C@@H]1[C@H]2C/C=C\CCCC(=O)O[C@@H]1C[C@@H]2O | 0.912 (inactive) | 0.907 | 5380 | 5900 |
| Nc1nc2c([nH]c(=O)n2[C@@H]2O[C@H](CO)[C@@H](O)[C@H]2O)c(=O)[nH]1 | 1.03 (inactive) | 0.878 | 5770 | 5600 |
| CCOC(=O)c1ccnc(C(=O)OCC)c1 | 0.975 (inactive) | 0.9 | 5540 | 5690 |
| C#CCOc1ccccc1CCCCCC(=O)O | 1.11 (inactive) | 0.728 | 5930 | 5330 |
| O=P(O)(O)OC1[C@H](OP(=O)(O)O)[C@H](O)C(O)[C@H](O)[C@H]1OP(=O)(O)O (stereo not given in full) | 0.94 (inactive) | 1.1 | 5720 | 6080 |
| CCCCCCCCCCCCCCCCOC[C@H](COP(=O)([O-])OCC[N+](C)(C)C)OC | 0.789 (inactive) | 1.27 | 5780 | 7330 |
| O=C(OC[C@@H]1O[C@H]1c1ccccc1)Oc1ccc([N+](=O)[O-])cc1 | 0.896 (inactive) | 0.428 | 5550 | 6200 |
| CCCCC[C@H](O)/C=C/[C@H]1[C@H](O)CC(=O)[C@H]1C/C=C\CCCC(=O)OC(C)C | 0.953 (inactive) | 1.45 | 5550 | 5820 |
| CC/C=C\C/C=C\C/C=C\C/C=C\CCCCC(=O)O | 0.875 (inactive) | 0.773 | 5720 | 6540 |
| Cc1c(C(=O)c2ccccc2)c(N)c(-c2ccccc2)n1Cc1ccc(Cl)cc1 | 0.936 (inactive) | 1.39 | 5890 | 6290 |
| O=C(O)CCC/C=C\C[C@@H]1[C@@H](/C=C/C(=O)COc2cccc(C(F)(F)F)c2)[C@H](O)C[C@@H]1O | 0.949 (inactive) | 0.381 | 6020 | 6340 |
| C[C@@H](O)CCC[C@H](O)/C=C/C1=C(C/C=C\CCCC(=O)O)C(=O)CC1 | 0.915 (inactive) | 1.31 | 5730 | 6260 |
| CCCCC[C@@H](O)/C=C/[C@H]1C[C@H]2C[C@@H]([C@@H]1C/C=C\CCCC(=O)O)C2(C)C | 0.917 (inactive) | 0.452 | 5480 | 5970 |
| CCCCC[C@H](O)/C=C/[C@H]1C(=O)C[C@H](O)[C@@H]1CCCCCCCO | 1.14 (inactive) | 1.46 | 5820 | 5120 |
| CC(=O)[C@H]1[C@H](C#N)C[C@H]2[C@@H]3CC=C4C[C@@H](O)CC[C@]4(C)[C@H]3CC[C@@]21C | 1.01 (inactive) | 1.04 | 5370 | 5300 |
| CC/C=C\C/C=C\C/C=C\C/C=C\CCCCC(=O)OCC | 1.03 (inactive) | 1.28 | 5830 | 5650 |
| CCCCCC(=O)CC[C@H]1C(=O)C=C[C@@H]1C/C=C\CCCC(=O)O | 0.989 (inactive) | 0.66 | 5270 | 5330 |
| CCCCC(C)(O)C/C=C/[C@H]1[C@H](O)CC(=O)[C@H]1CCCCCCC(=O)OC (stereo not given in full) | 1.02 (inactive) | 1.88 | 5420 | 5290 |
